Data as given in PubChem BioAssay AID1159580 (chemical genetic matrix, 2015).
“And” between values parts separate entries of the source, which are not always exact repeats. Equal values may be shown once. Screen size: about 5,500 compounds; about 2,000 (36%) were called active. Roughly 18% stayed inconclusive and do not appear here. Cut-off read from the data, not from the text of the source: active = normalized growth mostly below about 0.91 (no sharp cut-off); inconclusive = no clear call, values can overlap the other calls; inactive = mostly above about 0.92. Some of the results follow.

Assay: chemical genetic growth profiling, strain panel (AID 1159580);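 note: tested at 20 µM; growth read once vehicle control cultures reached saturation at 30 °C; 1 = growth at the plate median or of vehicle wells; lower values mean less growth of the strain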
Conditions: growth OD

Measured: normalized growth

Clc1ccc(C(c2ccccc2Cl)C(Cl)Cl)cc1 (stereo not given)
active: S. cerevisiae deletion strains, locus YLR027C, strain aat2, active compounds read low 0.889 | S. cerevisiae deletion strains, locus YNL071W, strain lat1, active compounds read low 0.907 | S. cerevisiae deletion strains, locus YPL078C, strain atp4, active compounds read low 0.889
inactive: S. cerevisiae deletion strains, locus YJR066W, strain TOR1, active compounds read low 0.894 | S. cerevisiae deletion strains, locus YJR075W, strain HOC1, active compounds read low 1 | S. cerevisiae deletion strains, locus YKL009W, strain mrt4, active compounds read low 0.98 | S. cerevisiae deletion strains, locus YKL068W, active compounds read low 0.995 | S. cerevisiae deletion strains, locus YKL085W, strain MDH1 (second series), active compounds read low 0.989 | S. cerevisiae deletion strains, locus YKL085W, strain MDH1, active compounds read low 0.989 | S. cerevisiae deletion strains, locus YKL160W, strain elf1, active compounds read low 0.923 | S. cerevisiae deletion strains, locus YKL190W, strain CNB1, active compounds read low 1.03 | S. cerevisiae deletion strains, locus YKR001C, strain vps1, active compounds read low 0.968 | S. cerevisiae deletion strains, locus YKR026C, strain gcn3, active compounds read low 0.979 | S. cerevisiae deletion strains, locus YKR091W, strain srl3, active compounds read low 0.976 | S. cerevisiae deletion strains, locus YLL001W, strain dnm1, active compounds read low 0.91 | S. cerevisiae deletion strains, locus YLL026W, active compounds read low 0.962 | S. cerevisiae deletion strains, locus YLL041C, strain sdh2, active compounds read low 0.972 | S. cerevisiae deletion strains, locus YLR039C, strain RIC1, active compounds read low 0.978 | S. cerevisiae deletion strains, locus YLR058C, strain SHM2, active compounds read low 0.994 | S. cerevisiae deletion strains, locus YLR102C, strain apc9, active compounds read low 0.993 | S. cerevisiae deletion strains, locus YLR113W, strain HOG1, active compounds read low 0.93 | S. cerevisiae deletion strains, locus YLR221C, strain rsa3, active compounds read low 0.927 | S. cerevisiae deletion strains, locus YLR258W, strain gsy2, active compounds read low 0.984 | S. cerevisiae deletion strains, locus YLR262C, strain YPT6 (second series), active compounds read low 0.881 | S. cerevisiae deletion strains, locus YLR262C, strain YPT6, active compounds read low 0.955 | S. cerevisiae deletion strains, locus YLR268W, strain sec22, active compounds read low 0.988 | S. cerevisiae deletion strains, locus YLR320W, strain mms22, active compounds read low 0.929 | S. cerevisiae deletion strains, locus YLR330W, strain CHS5, active compounds read low 1 | S. cerevisiae deletion strains, locus YLR342W, strain FKS1 (second series), active compounds read low 1 | S. cerevisiae deletion strains, locus YLR342W, strain FKS1, active compounds read low 0.999 | S. cerevisiae deletion strains, locus YLR357W, strain rsc2, active compounds read low 1.04 | S. cerevisiae deletion strains, locus YLR370C, strain arc18, active compounds read low 0.968 | S. cerevisiae deletion strains, locus YLR371W, strain rom2, active compounds read low 0.985 | S. cerevisiae deletion strains, locus YLR384C, strain iki3, active compounds read low 0.97 | S. cerevisiae deletion strains, locus YLR418C, strain cdc73, active compounds read low 0.91 | S. cerevisiae deletion strains, locus YML016C, strain PPZ1, active compounds read low 0.992 | S. cerevisiae deletion strains, locus YML032C, strain rad52, active compounds read low 0.979 | S. cerevisiae deletion strains, locus YML120C, strain ndi1, active compounds read low 0.932 | S. cerevisiae deletion strains, locus YML124C, strain tub3, active compounds read low 0.988 | S. cerevisiae deletion strains, locus YMR058W, strain fet3, active compounds read low 0.952 | S. cerevisiae deletion strains, locus YMR078C, strain ctf18, active compounds read low 0.984 | S. cerevisiae deletion strains, locus YMR125W, strain sto1, active compounds read low 0.991 | S. cerevisiae deletion strains, locus YMR129W, active compounds read low 0.972 | S. cerevisiae deletion strains, locus YMR205C, strain PFK2, active compounds read low 0.918 | S. cerevisiae deletion strains, locus YMR223W, strain ubp8, active compounds read low 0.978 | S. cerevisiae deletion strains, locus YMR231W, strain pep5, active compounds read low 0.97 | S. cerevisiae deletion strains, locus YMR263W, strain SAP30, active compounds read low 0.975 | S. cerevisiae deletion strains, locus YMR307W, strain GAS1, active compounds read low 0.986 | S. cerevisiae deletion strains, locus YNL067W, strain RPL9B, active compounds read low 0.993 | S. cerevisiae deletion strains, locus YNL128W, strain TEP1, active compounds read low 1.01 and 1.02 | S. cerevisiae deletion strains, locus YNL153C, strain GIM3, active compounds read low 1.01 | S. cerevisiae deletion strains, locus YNL183C, strain NPR1, active compounds read low 0.914 | S. cerevisiae deletion strains, locus YNL197C, strain WHI3, active compounds read low 1.1 | S. cerevisiae deletion strains, locus YNL209W, strain ssb2, active compounds read low 0.983 | S. cerevisiae deletion strains, locus YNL224C, strain SQS1, active compounds read low 1 | S. cerevisiae deletion strains, locus YNL233W, strain BNI4, active compounds read low 1.01 | S. cerevisiae deletion strains, locus YNL248C, strain rpa49, active compounds read low 0.99 | S. cerevisiae deletion strains, locus YNL250W, strain rad50, active compounds read low 0.987 | S. cerevisiae deletion strains, locus YNL271C, strain bni1, active compounds read low 0.987 | S. cerevisiae deletion strains, locus YNL298W, strain CLA4, active compounds read low 0.978 | S. cerevisiae deletion strains, locus YNL307C, strain MCK1, active compounds read low 0.912 | S. cerevisiae deletion strains, locus YNL322C, strain KRE1 (second series), active compounds read low 0.976 | S. cerevisiae deletion strains, locus YNL322C, strain KRE1, active compounds read low 1 | S. cerevisiae deletion strains, locus YNR049C, strain mso1, active compounds read low 0.978 | S. cerevisiae deletion strains, locus YNR052C, strain pop2, active compounds read low 0.985 | S. cerevisiae deletion strains, locus YOL006C, strain TOP1, active compounds read low 0.918 | S. cerevisiae deletion strains, locus YOL012C, strain htz1 0.884 | S. cerevisiae deletion strains, locus YOL147C, strain pex11, active compounds read low 0.991 | S. cerevisiae deletion strains, locus YOR001W, strain rrp6, active compounds read low 0.931 | S. cerevisiae deletion strains, locus YOR061W, strain CKA2, active compounds read low 1 | S. cerevisiae deletion strains, locus YOR069W, strain VPS5, active compounds read low 1.01 | S. cerevisiae deletion strains, locus YOR070C, strain gyp1, active compounds read low 0.996 | S. cerevisiae deletion strains, locus YOR080W, strain dia2, active compounds read low 0.969 | S. cerevisiae deletion strains, locus YOR083W, strain WHI5, active compounds read low 0.921 | S. cerevisiae deletion strains, locus YOR106W, strain vam3, active compounds read low 0.888 | S. cerevisiae deletion strains, locus YOR136W, strain idh2, active compounds read low 0.976 | S. cerevisiae deletion strains, locus YOR144C, strain elg1, active compounds read low 0.991 | S. cerevisiae deletion strains, locus YOR184W, strain ser1, active compounds read low 0.963 | S. cerevisiae deletion strains, locus YOR231W, strain MKK1, active compounds read low 0.948 | S. cerevisiae deletion strains, locus YOR265W, strain rbl2, active compounds read low 0.97 | S. cerevisiae deletion strains, locus YOR270C, strain vph1, active compounds read low 0.789 | S. cerevisiae deletion strains, locus YOR290C, strain snf2, active compounds read low 0.983 | S. cerevisiae deletion strains, locus YOR316C, strain cot1, active compounds read low 0.984 | S. cerevisiae deletion strains, locus YPL051W, strain arl3, active compounds read low 0.956 | S. cerevisiae deletion strains, locus YPL055C, strain LGE1, active compounds read low 1.03 | S. cerevisiae deletion strains, locus YPL106C, strain sse1, active compounds read low 1 | S. cerevisiae deletion strains, locus YPL240C, strain hsp82, active compounds read low 0.983 | S. cerevisiae deletion strains, locus YPL241C, strain CIN2, active compounds read low 1.01 | S. cerevisiae deletion strains, locus YPL256C, strain CLN2, active compounds read low 0.908 | S. cerevisiae deletion strains, locus YPR119W, strain clb2, active compounds read low 0.991 | S. cerevisiae deletion strains, locus YPR141C, strain kar3, active compounds read low 0.995 | S. cerevisiae deletion strains, locus YPR163C, strain tif3, active compounds read low 0.992 | S. cerevisiae deletion strains, locus YPR167C, strain met16, active compounds read low 0.989 | S. cerevisiae deletion strains, strain wtn01, active compounds read low 0.977 | S. cerevisiae strains, strain wild type, active compounds read low 1.01
